An excerpt weighted towards active compounds, which were near 2.1% of everything screened.
HUVEC tox IL1B – toxic to HUVEC cells under IL-1B stimulation | HUVEC cell count loss, Hoechst imaging, IL-1B stimulated | cell count reduction, % at 2 µM | hit rate 0.41% among 94,000;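 active = cell count reduction more than 3 SD above the screen-wide mean, cut at about 70% in these data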;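 also: normalized per plate to untreated control cells as the no-loss baseline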
IL1B NFkB inh – blocks IL-1B driven NFkB nuclear translocation in HUVEC cells; HUVEC IL-1B NFkB p65 nuclear translocation imaging; hit rate 0.43% among 94,000; inhibition, % at 2 µM;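 active = inhibition above about 30% together with a positive call from visual inspection of the well image, limit read from the data; inconclusive = inhibition above a set limit but visual check negative; inactive = inhibition not above a set limit, visual check negative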;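 also: nuclear over cytoplasmic p65 intensity ratio measured by imaging; 0% = IL-1B stimulated DMSO wells and 100% = unstimulated DMSO wells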
Measles CPE – protection of cells from measles virus; AID 841; Measles virus-infected cells, CPE protection, absorbance; protection (pct of control), % at 4 µM; hit rate 1.5% among 140,000; in the data active = protection mostly above about 24%, no sharp cut-off; inactive = mostly below about 26%
NFkB transloc pot – enhances IL-1B driven NFkB nuclear translocation. HUVEC IL-1B NFkB p65 nuclear translocation imaging. activation, % at 2 µM. hit rate 0.3% among 94,000. AID 819;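 active = activation above 40%, about the mean plus 3 SD, also judged a hit on visual image review; inconclusive = activation above 40% but not a hit on visual review; inactive = activation not above 40% and no visual hit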;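 also: percent activation is computed from the nuclear over cytoplasmic p65 intensity ratio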
An asterisk follows results filed as active; ? = inconclusive; / = not tested or not shown.

SMILES	HUVEC tox IL1B	IL1B NFkB inh	Measles CPE	NFkB transloc pot
O=C(C1CCCN(S(=O)(=O)c2ccc(F)cc2)C1)N(Cc1cccs1)C1CC1 (stereo not given)	/	/	49.0*	/
CC(=O)Nc1ccc(-c2nnc(SCC(=O)NCc3ccco3)n2C)cc1	-6.7	-8.3	4.2	8.3
COC(=O)c1c(-c2ccc(C)cc2)csc1NC(=O)C1CC=CCC1C(=O)O (stereo not given)	/	/	47.2*	/
O=C(c1cc(-c2ccco2)on1)N1CCc2ccccc2C1	-11.5	0.0	69.0*	0.0
CCOc1ccc(Cl)cc1CSc1ncn[nH]1	/	/	13.3	/
COC(=O)C(NS(C)(=O)=O)(c1c(C)[nH]c2ccccc12)C(F)(F)F (stereo not given)	3.3	-0.7	/	0.7
Cc1cc(C)c(-c2noc(C(=O)OC(C)(C)C)c2C(=O)OC(C)(C)C)c(C)c1	/	/	0.2	/
Cc1c(C(=O)Oc2cccc3ccccc23)cnn1-c1ccccc1	9.9	5.4	23.9	-5.4
CCOC(=O)c1ccc(NC(=S)NC2CCCC2)cc1	/	/	44.0*	/
CC1CCN(c2nc(-c3ccccc3O)nc3ccccc23)CC1	14.2	-0.8	38.1*	0.8
COc1ccccc1NC(=O)CNC(=O)c1ccccc1	-12.3	-0.5	0.4	0.5
N#Cc1c2c(c[nH]c1=O)CCN2Cc1ccccc1	-17.7	-29.2	43.8*	29.2
Cc1c(NC(=O)c2ccc(F)cc2)c(=O)n(-c2ccccc2)n1C	-1.0	10.6	3.3	-10.6
Cc1ccc(S(=O)(=O)Cc2ccc(C(=O)OCc3ccccc3)cc2)cc1	-1.6	-31.2	18.4*	31.2
CCCCOC(=O)Nc1nnc(CCc2ccccc2)s1	8.1	-24.9	50.5*	24.9
Cc1cc2c(nn1)CCc1nonc1-2	0.9	-18.2	5.7	18.2
O=C(CN1C(=O)c2ccccc2C1=O)Nc1cccc([N+](=O)[O-])c1	/	/	1.7	/
NC(=O)c1c(NC(=O)Cc2cccs2)sc2c1CCC2	-14.9	-3.4	44.9*	3.4
COc1ccc(N2CCN(C(=O)CN(c3ccccc3)S(C)(=O)=O)CC2)cc1	-11.3	4.9	2.9	-4.9
O=c1c2ccccc2nc(/C=C/c2c[nH]c3ccccc23)n1-c1ccc([N+](=O)[O-])cc1	/	/	32.1*	/
COc1ccc(OC)c(NC(=S)NN2CCN(C)CC2)c1	-21.7	-5.8	1.7	5.8
O=C(OCn1ncc(Cl)c(Cl)c1=O)c1ccccc1Cl	-6.4	90.3*	2.2	-90.3
COc1ccc(Nc2nc(N)nc(COc3ccc(OC)cc3)n2)cc1	-7.1	33.0*	13.1	-33.0
CCCn1c(SCC(=O)Nc2cc(S(=O)(=O)N3CCOCC3)ccc2OC)n[nH]c1=O	/	/	49.6*	/
O=C(O)CSCCn1cccn1	/	/	6.3	/
SMILES	HUVEC tox IL1B	IL1B NFkB inh	Measles CPE	NFkB transloc pot
CCC(C)C(NC(=O)C1CCC(C)CC1)C(=O)NC(CCSC)C(=O)OC (stereo not given)	-1.9	-12.3	23.1*	12.3
O=C(c1cccs1)N1CCN(S(=O)(=O)N2CCCCC2)CC1	92.4*	6.7	-0.2	-6.7
O=C(O)c1ccccc1SCC(=O)N1CCCCC1	39.0	3.6	39.7*	-3.6
Cc1c(NC(=O)c2c(F)cccc2F)c(=O)n(-c2ccccc2)n1C	2.1	1.8	26.6	-1.8
COc1ccc(N(CC(=O)NN=C2CCCCCCC2)S(=O)(=O)c2ccccc2)cc1Cl	-17.7	0.4	15.5	-0.4
CN1CCN(C(=O)c2ccccc2NC(=O)C(C)(C)C)CC1	-8.0	-16.1	9.1	16.1
Cc1ccc(CSc2nc3ccccc3cc2C=O)cc1	72.6*	36.0*	7.2	-36.0
CCCCNC(=O)OC(C)CNC(=O)Oc1cccc(C)c1 (stereo not given)	/	/	42.6*	/
CCCNC(=O)N1CCN(c2ncccn2)CC1	6.5	-56.4	7.7	56.4*
O=C(Nc1cccc2nsnc12)C1CC(=O)N(c2ccccc2)C1 (stereo not given)	-3.6	-13.1	11.6	13.1
c1ccc2ncc(-n3cnnn3)cc2c1	2.2	-20.0	38.1*	20.0
CC(C)C(NS(=O)(=O)c1cccc2nsnc12)C(=O)N1CCc2ccccc2C1 (stereo not given)	-46.5	-0.9	9.8	0.9
c1ccc2c(c1)c1ccccc1n1c(-c3ccc4c(c3)OCO4)nnc21	-15.7	-3.8	9.1	-0.6
O=C(Cc1ccc(Cl)cc1)Nc1ccccc1Sc1ccccc1	/	/	8.9	/
O=C(CCl)Nc1ccccc1Sc1ccccc1	4.5	-25.2	45.7*	25.2
Fc1ccc(C2CC(c3ccc(F)cc3)n3ncnc3N2)cc1 (stereo not given)	-2.7	15.5	22.6	-15.5
Cc1nc(C)c(C(=O)NNS(=O)(=O)c2ccc([N+](=O)[O-])cc2)s1	/	/	25.9	/
CCCc1cc(=O)[nH]c(SCC(N)=O)n1	-157.1	-13.5	28.0	13.5
CCc1nn(C(C)C(=O)N2CCc3ccccc3C2)c(=O)c2cc3occc3n12 (stereo not given)	/	/	6.0	/
COc1ccc(/C=N/NC(=O)c2cccc(NC(=O)c3ccccc3)c2)c(C(=O)O)c1OC	/	/	5.8	/
CCCOc1ccc2c(=O)c(-c3cc(C(=O)OC)oc3C)c(C)oc2c1	-22.6	0.2	7.5	-0.2
CCOC(=O)c1c(C)[nH]c(C(=O)COC(=O)C2(C)CC2(Cl)Cl)c1C (stereo not given)	-5.5	-19.0	12.2	19.0
O=C(Cn1ncc(Cl)c(Cl)c1=O)c1ccc(Cl)cc1	-165.0	15.7	2.3	-15.7
COc1ccc(C(=O)c2ccc(OC)c(N)c2)cc1N	-12.7	-70.0	3.0	70.0*
Cc1ccc(SCC(=O)c2c(C)[nH]c3ccccc23)cc1	/	/	40.6*	/
SMILES	HUVEC tox IL1B	IL1B NFkB inh	Measles CPE	NFkB transloc pot
CC1CCCCN1C(=O)c1cc(-c2ccc(Cl)c(Cl)c2)on1 (stereo not given)	-2.6	3.8	45.7*	-3.8
CCc1ccc(C2CC(c3ccccc3)n3ncnc3N2)cc1 (stereo not given)	9.4	-41.7	23.0	41.7*
N#CC12CCCCC1CC1CCCCC1(C#N)N2Cc1cccnc1 (stereo not given)	-29.5	0.2	112.9*	-0.2
N/C(=N\OS(=O)(=O)c1ccc(Br)cc1)c1ccncc1	-18.6	35.0*	30.2	-35.0
COc1ccccc1/C=C/C(=O)NC(=S)NC(C)C	/	/	17.4	/
CN(C)c1[nH]c(=O)c(C#N)c2c1CCN2Cc1ccccc1	-6.4	-7.5	3.2	7.5
Cc1scc(C(=O)Nn2cnnc2)c1-c1ccccc1	-61.8	5.6	41.4*	-5.6
O=C(CCc1nc2ccccc2[nH]c1=O)OCC(=O)c1cccc2ccccc12	-3.5	3.8	6.4	-3.8
CCC1(C(=O)OC)NC(c2ccco2)C2C(=O)N(c3ccccc3)C(=O)C21 (stereo not given)	-20.1	-2.2	78.4*	2.2
COc1ccc2cc3cc(C(=O)NCCN4CCN(c5ccccc5F)CC4)oc3nc2c1	-11.4	-44.9	6.8	44.9*
Cc1ccn(CCSCC(=O)O)n1	86.3*	-3.7	5.0	3.7
CCN(CC)C(=O)C(Sc1ccccc1)c1ccccc1 (stereo not given)	19.7	4.9	60.8*	-4.9
C=CCn1c(SCC(=O)N2CC(=O)Nc3ccccc32)nc2scc(-c3ccccc3)c2c1=O	-12.7	5.7	80.7*	-5.7
CC(C)(C)OC(=O)N1CCC(c2c(C(=O)O)cnn2-c2ccccc2)CC1	-8.1	1.5	31.7*	-1.5

Source: PubChem (several laboratories)
